Measurements as given in PubChem BioAssay AID1159580 (chemical genetic matrix, 2015).
Values joined by “and” are separate entries in the source; they are usually repeats but may differ in a detail not shown here. Identical values can stand only once. About 2,000 (36%) of roughly 5,500 compounds were called active. Not shown: some 18% with an inconclusive outcome. Cut-off read from the data, not from the text of the source: active = normalized growth mostly below about 0.91 (no sharp cut-off); inconclusive = no clear call, values can overlap the other calls; inactive = mostly above about 0.92. The list shows a part of the results.

Test: chemical genetic growth profiling, strain panel (AID 1159580);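 note: tested at 20 µM; growth read once vehicle control cultures reached saturation at 30 °C; 1 = growth at the plate median or of vehicle wells; lower values mean less growth of the strain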
Conditions: S. cerevisiae deletion strains, growth OD

Measured: normalized growth

Cc1cc(C2CCCCC2)n(O)c(=O)c1
active: locus YAL013W, strain DEP1, active compounds read low 0.0568 | locus YAL021C, strain ccr4, active compounds read low 0.0678 | locus YAL026C, strain drs2, active compounds read low 0.0676 | locus YAL030W, strain snc1, active compounds read low 0.0625 | locus YBL061C, strain skt5, active compounds read low 0.0672 | locus YBR009C, strain hhf1, active compounds read low 0.0705 | locus YBR021W, strain FUR4, active compounds read low 0.0983 | locus YBR023C, strain chs3, active compounds read low 0.0704 | locus YBR171W, strain sec66, active compounds read low 0.0805 | locus YBR229C, strain ROT2, active compounds read low 0.0502 | locus YBR231C, strain swc5, active compounds read low 0.0693 | locus YBR279W, strain paf1, active compounds read low 0.0649 | locus YCL011C, strain gbp2, active compounds read low 0.0616 | locus YCL016C, strain dcc1, active compounds read low 0.0719 | locus YCL029C, strain bik1, active compounds read low 0.0632 | locus YCL061C, strain MRC1, active compounds read low 0.0677 | locus YCL069W, strain vba3, active compounds read low 0.0654 | locus YCR088W, strain abp1, active compounds read low 0.0632 | locus YDL005C, strain med2, active compounds read low 0.0889 | locus YDL035C, strain GPR1, active compounds read low 0.0542 | locus YDL040C, strain nat1, active compounds read low 0.0679 | locus YDL074C, strain BRE1, active compounds read low 0.0802 | locus YDL101C, strain DUN1, active compounds read low 0.0596 | locus YDL134C, strain PPH21, active compounds read low 0.0521 | locus YDL185W, strain tfp1, active compounds read low 0.058 | locus YDL192W, strain arf1, active compounds read low 0.0653 | locus YDR001C, strain nth1, active compounds read low 0.0631 | locus YDR069C, strain doa4, active compounds read low 0.0665 | locus YDR101C, strain arx1, active compounds read low 0.06 | locus YDR137W, strain rgp1, active compounds read low 0.0918 | locus YDR159W, strain sac3, active compounds read low 0.0928 | locus YDR162C, strain NBP2, active compounds read low 0.0474 | locus YDR195W, strain ref2 0.135 | locus YDR297W, strain sur2, active compounds read low 0.0662 | locus YDR318W, strain mcm21, active compounds read low 0.0655 | locus YDR334W, strain swr1, active compounds read low 0.0673 | locus YDR335W, strain msn5, active compounds read low 0.0634 | locus YDR388W, active compounds read low 0.0556 | locus YDR392W, strain spt3, active compounds read low 0.101 | locus YDR502C, strain sam2, active compounds read low 0.0664 | locus YEL003W, strain gim4, active compounds read low 0.0625 | locus YEL037C, strain rad23, active compounds read low 0.0622 | locus YEL061C, strain CIN8 (second series), active compounds read low 0.0671 | locus YEL061C, strain CIN8, active compounds read low 0.0514 | locus YER015W, strain faa2, active compounds read low 0.0656 | locus YER016W, strain bim1, active compounds read low 0.0682 | locus YER110C, active compounds read low 0.0812 | locus YER111C, strain swi4, active compounds read low 0.0758 | locus YER155C, strain BEM2 (second series), active compounds read low 0.0947 | locus YER155C, strain BEM2, active compounds read low 0.0718 | locus YER167W, strain BCK2, active compounds read low 0.0519 | locus YFR010W, strain ubp6, active compounds read low 0.0703 | locus YGL078C, strain dbp3, active compounds read low 0.0608 | locus YGL086W, strain mad1, active compounds read low 0.0597 | locus YGL167C, strain pmr1, active compounds read low 0.0798 | locus YGL173C, strain kem1, active compounds read low 0.0716 | locus YGL227W, strain vid30, active compounds read low 0.0707 | locus YGL240W, strain doc1, active compounds read low 0.0866 | locus YGL248W, strain PDE1, active compounds read low 0.0515 | locus YGL253W, strain hxk2, active compounds read low 0.058 | locus YGR078C, strain PAC10, active compounds read low 0.0546 | locus YGR135W, strain pre9, active compounds read low 0.065 | locus YGR252W, strain gcn5, active compounds read low 0.175 | locus YHR013C, strain ard1, active compounds read low 0.11 | locus YHR027C, strain rpn1, active compounds read low 0.0647 | locus YHR030C, strain SLT2, active compounds read low 0.0526 and 0.0937 | locus YHR079C, strain IRE1 (second series), active compounds read low 0.0583 | locus YHR079C, strain IRE1, active compounds read low 0.109 | locus YHR094C, strain hxt1, active compounds read low 0.0632 | locus YHR129C, strain ARP1, active compounds read low 0.0642 | locus YHR142W, strain chs7, active compounds read low 0.0791 | locus YHR200W, strain rpn10, active compounds read low 0.0659 | locus YIL066C, strain RNR3, active compounds read low 0.0522 | locus YIL073C, strain SPO22, active compounds read low 0.112 | locus YIL125W, strain kgd1, active compounds read low 0.0598 | locus YIR030C, strain dcg1, active compounds read low 0.0627 | locus YJL092W, strain hpr5, active compounds read low 0.063 | locus YJL095W, strain BCK1 (second series), active compounds read low 0.0609 | locus YJL095W, strain BCK1, active compounds read low 0.063 and 0.0938 | locus YJL115W, strain asf1, active compounds read low 0.0778 | locus YJL129C, strain trk1, active compounds read low 0.0912 | locus YJL134W, strain LCB3, active compounds read low 0.0539 | locus YJL154C, strain vps35, active compounds read low 0.0631 | locus YJL164C, strain tpk1, active compounds read low 0.0734 | locus YJL166W, strain qcr8, active compounds read low 0.0662 | locus YJL168C, strain set2, active compounds read low 0.0634 | locus YJL187C, strain SWE1 (second series), active compounds read low 0.053 | locus YJL187C, strain SWE1, active compounds read low 0.0672 | locus YJR043C, strain POL32, active compounds read low 0.068 | locus YJR066W, strain TOR1, active compounds read low 0.00216 | locus YJR075W, strain HOC1, active compounds read low 0.0627 | locus YKL009W, strain mrt4, active compounds read low 0.0702 | locus YKL068W, active compounds read low 0.0617 | locus YKL085W, strain MDH1 (second series), active compounds read low 0.0539 | locus YKL085W, strain MDH1, active compounds read low 0.0539 | locus YKL160W, strain elf1, active compounds read low 0.0716 | locus YKL190W, strain CNB1, active compounds read low 0.0484 | locus YKR001C, strain vps1, active compounds read low 0.0653 | locus YKR026C, strain gcn3, active compounds read low 0.0732 | locus YKR091W, strain srl3, active compounds read low 0.069 | locus YLL001W, strain dnm1, active compounds read low 0.0664 | locus YLL026W, active compounds read low 0.0595 | locus YLL041C, strain sdh2, active compounds read low 0.0627 | locus YLR027C, strain aat2, active compounds read low 0.0603 | locus YLR039C, strain RIC1, active compounds read low 0.0987 | locus YLR058C, strain SHM2, active compounds read low 0.0519 | locus YLR102C, strain apc9, active compounds read low 0.0656 | locus YLR113W, strain HOG1, active compounds read low 0.121 | locus YLR221C, strain rsa3, active compounds read low 0.0659 | locus YLR258W, strain gsy2, active compounds read low 0.0669 | locus YLR262C, strain YPT6 (second series), active compounds read low 0.0856 | locus YLR262C, strain YPT6, active compounds read low 0.115 | locus YLR268W, strain sec22, active compounds read low 0.0687 | locus YLR320W, strain mms22, active compounds read low 0.0895 | locus YLR330W, strain CHS5, active compounds read low 0.0525 | locus YLR342W, strain FKS1 (second series), active compounds read low 0.0737 | locus YLR342W, strain FKS1, active compounds read low 0.0735 | locus YLR357W, strain rsc2, active compounds read low 0.133 | locus YLR370C, strain arc18, active compounds read low 0.0637 | locus YLR371W, strain rom2, active compounds read low 0.0664 | locus YLR384C, strain iki3, active compounds read low 0.0637 | locus YLR418C, strain cdc73, active compounds read low 0.0958 | locus YML016C, strain PPZ1, active compounds read low 0.0483 | locus YML032C, strain rad52, active compounds read low 0.0723 | locus YML120C, strain ndi1, active compounds read low 0.0605 | locus YML124C, strain tub3, active compounds read low 0.0619 | locus YMR058W, strain fet3, active compounds read low 0.0627 | locus YMR078C, strain ctf18, active compounds read low 0.0787 | locus YMR125W, strain sto1, active compounds read low 0.0836 | locus YMR129W, active compounds read low 0.0601 | locus YMR205C, strain PFK2, active compounds read low 0.0903 | locus YMR223W, strain ubp8, active compounds read low 0.0675 | locus YMR231W, strain pep5, active compounds read low 0.0767 | locus YMR307W, strain GAS1, active compounds read low 0.146 | locus YNL067W, strain RPL9B, active compounds read low 0.0522 | locus YNL071W, strain lat1, active compounds read low 0.0645 | locus YNL183C, strain NPR1, active compounds read low 0.0014 | locus YNL209W, strain ssb2, active compounds read low 0.0627 | locus YNL233W, strain BNI4, active compounds read low 0.0583 | locus YNL248C, strain rpa49, active compounds read low 0.0814 | locus YNL250W, strain rad50, active compounds read low 0.0854 | locus YNL271C, strain bni1, active compounds read low 0.0657 | locus YNL298W, strain CLA4, active compounds read low 0.0613 | locus YNL307C, strain MCK1, active compounds read low 0.0688 | locus YNL322C, strain KRE1 (second series), active compounds read low 0.0705 | locus YNR049C, strain mso1, active compounds read low 0.0644 | locus YNR052C, strain pop2, active compounds read low 0.0622 | locus YOL147C, strain pex11, active compounds read low 0.0601 | locus YOR001W, strain rrp6, active compounds read low 0.0736 | locus YOR061W, strain CKA2, active compounds read low 0.0512 | locus YOR069W, strain VPS5, active compounds read low 0.0495 | locus YOR070C, strain gyp1, active compounds read low 0.0684 | locus YOR080W, strain dia2, active compounds read low 0.0706 | locus YOR083W, strain WHI5, active compounds read low 0.0687 | locus YOR106W, strain vam3, active compounds read low 0.065 | locus YOR136W, strain idh2, active compounds read low 0.0767 | locus YOR144C, strain elg1, active compounds read low 0.062 | locus YOR184W, strain ser1, active compounds read low 0.0708 | locus YOR231W, strain MKK1, active compounds read low 0.0947 | locus YOR265W, strain rbl2, active compounds read low 0.066 | locus YOR270C, strain vph1, active compounds read low 0.0971 | locus YOR290C, strain snf2, active compounds read low 0.0737 | locus YOR316C, strain cot1, active compounds read low 0.0627 | locus YPL051W, strain arl3, active compounds read low 0.0688 | locus YPL078C, strain atp4, active compounds read low 0.0715 | locus YPL106C, strain sse1, active compounds read low 0.116 | locus YPL240C, strain hsp82, active compounds read low 0.0653 | locus YPL256C, strain CLN2, active compounds read low 0.116 | locus YPR119W, strain clb2, active compounds read low 0.0705 | locus YPR141C, strain kar3, active compounds read low 0.0696 | locus YPR163C, strain tif3, active compounds read low 0.0728 | locus YPR167C, strain met16, active compounds read low 0.0671 | strain wtn01, active compounds read low 0.0665
